Bioassay records from PubChem BioAssay.
HepG2 tox: qHTS for Inhibitors of TGF-b: Cytotox Counterscreen. HepG2 CAGA-GFP viability, ATP luminescence, 18 h. Potency, µM (top dose mostly 46.1 µM), for the others: at the highest dose activity change, negative = cytotoxicity, most hits filed as cytotoxic. 0.76% of 410,000 active. AID 588856, 2011; note: potency is the fitted concentration of half-maximal effect
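CellTiter-Glo luminescence gave cytotoxicity after 18 hours at 37 degrees C. The cells were HepG2 CAGA-GFP in 1% FBS DMEM, stimulated with 500 pg/mL TGF-beta after compound addition. %Activity was normalised to no-cell wells (complete cell-killing) and DMSO (no toxicity), and curves were fitted and classified.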
TGFb SMAD3 inh: qHTS for Inhibitors of TGF-b; HepG2 CAGA-GFP TGF-b/SMAD3 reporter, GFP fluorescence, 18 h; TGF-beta stimulated, 500 pg/mL final; Potency, µM (doses to about 46.1 µM), inactives show top-dose activity, negative = inhibition, most hits filed as inhibitors; 1.2% of 410,000 active; AID 588855, 2011; note: potency is the fitted concentration of half-maximal effect; % is set by controls: 0 for no effect and ±100 for the full control effect; nearly all actives have a fitted effect of over 65% in size
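Inhibition was scored as loss of TGF-beta-induced (500 pg/mL final, 18 hours, 37 degrees C) GFP in HEPG2 cells carrying a CAGA-GFP reporter, in DMEM with 1% FBS. Well GFP was summed per cell; Activity was normalised to unstimulated and stimulated DMSO wells, then concentration-response fitting.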
TDP1 block: qHTS Assay for Inhibitors of Tyrosyl-DNA Phosphodiesterase (TDP1); Tyrosyl-DNA phosphodiesterase 1 (Homo sapiens), Q9NUW8; AID 485290, 2010; recombinant TDP1, AlphaScreen DNA substrate cleavage; 0.28% of 350,000 active; Potency, µM (highest dose often 130 µM), without a hit: top-dose activity change, negative = inhibition, hits mostly inhibitors; note: potency is the fitted concentration of half-maximal effect; % is set by controls: 0 for no effect and ±100 for the full control effect; nearly all actives have a fitted effect of over 40% in size
Target sequence (Q9NUW8 whole entry, looked up): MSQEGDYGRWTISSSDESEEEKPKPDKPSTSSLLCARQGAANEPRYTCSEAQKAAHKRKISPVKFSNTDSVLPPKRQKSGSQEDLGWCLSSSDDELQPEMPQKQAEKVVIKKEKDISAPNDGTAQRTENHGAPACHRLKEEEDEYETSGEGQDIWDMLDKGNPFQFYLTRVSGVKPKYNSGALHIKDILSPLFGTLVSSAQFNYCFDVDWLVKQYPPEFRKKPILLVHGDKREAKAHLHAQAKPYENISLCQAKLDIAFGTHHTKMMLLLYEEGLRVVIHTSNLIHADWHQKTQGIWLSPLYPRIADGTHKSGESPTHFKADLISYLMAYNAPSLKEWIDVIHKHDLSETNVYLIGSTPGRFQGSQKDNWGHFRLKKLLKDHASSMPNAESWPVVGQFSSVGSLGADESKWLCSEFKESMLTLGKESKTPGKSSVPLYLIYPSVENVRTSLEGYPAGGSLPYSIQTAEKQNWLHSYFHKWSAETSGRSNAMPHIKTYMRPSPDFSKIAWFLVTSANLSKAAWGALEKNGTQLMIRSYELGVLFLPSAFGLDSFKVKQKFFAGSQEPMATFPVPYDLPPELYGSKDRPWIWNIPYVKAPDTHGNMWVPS
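Here, a 5' biotin and 3' phosphotyrosine-FITC DNA oligonucleotide reports Tdp1 activity: intact substrate bridges AlphaScreen beads, while cleavage leaves a 3' phosphate and drops signal. All incubations at room temperature.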
DT40 TDP1 CPT: qHTS for Inhibitors of human tyrosyl-DNA phosphodiesterase 1 (TDP1): qHTS in cells in presence of CPT; 12% of 420,000 active; Potency, µM (highest dose often 46.2 µM), without a hit: at the top dose activity change, negative = growth inhibition, most hits filed as inhibitors; chicken DT40 Tdp1-/-;hTDP1 cells + 20 nM CPT, ATP luminescence, 48 h; note: potency is the fitted concentration of half-maximal effect; % is set by controls: 0 for no effect and ±100 for the full control effect; nearly all actives have a fitted effect of over 55% in size
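Chicken DT40 Tdp1-/- cells stably complemented with human TDP1 were seeded at 400 cells/well in medium containing 20 nM camptothecin, exposed to pin-transferred compounds, and grown at 37 °C for at least 48 hr. Viability was read as ATP luminescence.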
DT40 TDP1 no CPT: qHTS for Inhibitors of human tyrosyl-DNA phosphodiesterase 1 (TDP1): qHTS in cells in absence of CPT. 15% of 420,000 active. DT40 Tdp1-/- hTDP1 cells, no CPT, ATP luminescence, 48 h. Potency, µM (titrated, usually from 46.2 µM), inactives show at the top dose activity change, negative = growth inhibition, hits mostly inhibitors; note: potency is the fitted concentration of half-maximal effect; % is set by controls: 0 for no effect and ±100 for the full control effect; nearly all actives have a fitted effect of over 55% in size
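Cells were dispensed at 400 per well, compounds added by pin tool, plates incubated ≥48 hr at 37 °C, then CellTiter-Glo added for 30 min at room temperature before luminescence reading. Line: DT40 Tdp1-/- complemented with hTDP1; camptothecin omitted.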
IL-1B inflam inh: qHTS for Inhibitors of Inflammasome Signaling: IL-1-beta AlphaLISA Primary Screen. THP-1 LPS/ATP IL-1B secretion, AlphaLISA, 16 h; stronger effect = lower value. activity change, % at 57.5 µM. 4.7% of 360,000 active. AID 743279, 2014; in the data active = activity change below about -50%; inconclusive = mostly about -30% to -49%; note: % is set by controls: 0 for no effect and ±100 for the full control effect
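Secreted IL-1B measured by AlphaLISA bead assay after 16 h compound exposure of THP-1 cells; compounds (final up to 57.5 uM) added 1 h before LPS (250 ng/mL) and ATP (1.25 mM) stimulation; lower signal means less secretion.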
* = called active by the depositor; ? = inconclusive; . = not tested or not shown; ! = not confirmed by another sample; [ ] = remark or other dose. Sampled rows, rich in hits. Any-hit rate of the full collection: about 19%. Unless noted, calls come from the whole dose curve; as a rule, active = well fitted curve in the direction sought with a large enough effect; inconclusive = small, poorly fitted or top-dose-only effect, or another doubt; inactive = no such curve, though single readings can be large; an effect the other way counts as inactive or inconclusive.

SMILES	HepG2 tox	TGFb SMAD3 inh	TDP1 block	DT40 TDP1 CPT	DT40 TDP1 no CPT	IL-1B inflam inh
CCc1ccccc1NC(=O)Cn1c(=O)ccc2cc(S(=O)(=O)N3CCC(C)CC3)ccc21	-30%	?	5%	?	?	.
CCOc1ccc(NC(=O)CN(Cc2ccccc2)S(=O)(=O)c2ccc3nc(C)sc3c2)cc1	-12%	-8%	7%	?	26µM*	.
CC(C)Oc1ccc(C(=O)Nc2nc3c(s2)CC(C(C)(C)C)CC3)cc1 (centres undefined)	-44%	-6%	3%	16µM*	13µM*	.
Cc1ccccc1Nc1cc(=O)oc2ccccc12	-37%	-3%	6%	12µM*	21µM*	-13
C=CCN(C(=O)CSC1=NC(=O)CN1C(C)=O)c1nc(C)c(-c2ccccc2)s1	-14%	13µM*	9%	?	18µM*	-89*
N#CCNC(=O)c1nn2c(C(F)(F)F)cc(-c3ccccc3)nc2c1Br	6%	-6%	.	0%	18%	13
Cc1cn2c(=O)c(S(=O)(=O)Nc3ccc(N4CCOCC4)cc3)c(C)nc2s1	-6%	-16%	3%	?	?	.
S=C(NN=Cc1ccc2c(c1)OCO2)NN=Cc1ccc2c(c1)OCO2	-27%	-14%	.	23µM*	23µM*	3
CCCn1c(N)c(C(=O)CSc2nc3ccccc3s2)c(=O)[nH]c1=O	1%	?	-2%	21µM*	16µM*	48
CCN1CCN(c2ccc(S(=O)(=O)N3CCOCC3)cc2NC(=O)COc2ccc(F)cc2Cl)CC1	2%	0%	2%	?	-2%	-3
COc1ccc(-c2nnc(Sc3nc4ccccc4o3)c3ccccc23)cc1	13µM*	13µM*	2%	?	20µM*	-101*
Cc1cc(C)cc(-n2c(SCC(=O)N3CCOCC3)nc3c([nH]c4ccccc43)c2=O)c1	-10%	-2%	5%	-25%	-4%	.
CCc1ccc(CNC(=O)c2c3c(nc4ccccc24)C(=O)N(C2CCCCC2)C3)cc1	-28%	?	11%	?	16µM*	.
COc1ccc(C(C(=O)NCC2CCCO2)N(C(=O)c2snc(C(N)=O)c2N)c2ccccc2C)cc1OC (centres undefined)	-25%	-19%	0%	-21%	?	-10
Cc1cccc(NC(=O)CSCC(=O)N2CCN(c3cccc(C(F)(F)F)c3)CC2)c1	-18%	3%	0%	?	?	28
COc1ccc(OC)c(NC(=O)CSc2n[nH]c(-c3ccccc3Cl)n2)c1	-2%	-22%	11%	10µM*	?	.
O=C(CSc1cn(CC(=O)N2CCCC2)c2ccccc12)Nc1cc(C(F)(F)F)ccc1Cl	-20%	?	3%	18µM*	?	.
CC1(C(=O)Nc2cnc3ccccc3c2)CCN1Cc1ccccc1OC(F)F (centres undefined)	-30%	?	.	23µM*	16µM*	.
CCc1noc(C)c1C(=O)N1CCN(S(=O)(=O)c2ccc(Br)cc2Cl)CC1	-16%	-9%	0%	?	-8%	1
Cc1ccc(NC(=O)Cn2c(=O)ccc3cc(S(=O)(=O)N4CCC(C)CC4)ccc32)c(C)c1	-12%	-3%	5%	?	23µM*	.
CCOC(=O)Nc1ccc2c(c1)C(=NNC(N)=S)c1ccccc1-2	8.9µM*	?	.	6.5µM*	3.3µM*	-96*
Clc1ccc2ncnc(NCc3ccc4c(c3)OCO4)c2c1	.	.	7%	3.2µM*	2.5µM*	.
Clc1ccc(-n2nnnc2SCc2c(-c3ccccc3)nc3sccn23)cc1	-7%	42%	7%	?	13µM*	-21
O=C(Nc1cccc(F)c1)N1CCC2(CC1)CCN(C(=O)c1csnn1)CC2	.	.	.	7%	-24%	.
CCN1CCN(c2ccc(N3CCN(S(=O)(=O)c4ccc(C)c([N+](=O)[O-])c4)CC3)nn2)CC1	-19%	12%	.	?	?	-11
SMILES	HepG2 tox	TGFb SMAD3 inh	TDP1 block	DT40 TDP1 CPT	DT40 TDP1 no CPT	IL-1B inflam inh
S=c1[nH]nc(-c2cccnc2)n1/N=C/C=C/c1ccco1	7%	8%	40µM*	-5%	11%	21
Cc1cc(C)cc(OCCn2c(CCNC(=O)C3CCCCC3)nc3ccccc32)c1	0%	-2%	1%	?	?	.
O=C1C2C3c4ccccc4C(c4ccccc43)C2C(=O)N1/N=C/c1cccc(O)c1 (centres undefined)	0%	10%	6%	21µM*	?	-5
COc1ccc(-c2cc(C(F)(F)F)nc(SCCC(=O)N3CCN4CCCC4C3)n2)cc1 (centres undefined)	22%	18%	0%	?	26µM*	-15
N=C1/C(=C\c2ccc(-c3ccc(C(=O)O)cc3)o2)C(=O)N=C2SC=C(c3ccccc3)N12	2%	11%	.	?	?	?
CCN(CC)S(=O)(=O)c1cccc(C(=O)NC2CCCCC2)c1	-3%	?	5%	-9%	?	4
